Screening results: PubChem, several laboratories
Sampled rows, rich in hits. Any-hit rate of the full collection: about 3.3%.
Fh CTSL1 inh = blocks F. hepatica cathepsin L1 in PFM18AAP counter-screen | recombinant F. hepatica cathepsin L1, Z-Leu-Arg-MCA fluorescence | 300,000 tested, 0.49% active | inhibition, % at 5.96 µM | AID 1906;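 active = inhibition above the mean of all tested compounds plus 3 SD, set per screening campaign, cut at about 17% in these data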
PHOSPHO1 block = PHOSPHO1 (human) inhibition. AID 1565. recombinant PHOSPHO1, absorbance phosphatase assay. Q8TCT1. 290,000 tested, 1.1% active. inhibition, % at 13.3 µM; in the data active = inhibition above about 60%
Target sequence (Q8TCT1 whole entry, looked up): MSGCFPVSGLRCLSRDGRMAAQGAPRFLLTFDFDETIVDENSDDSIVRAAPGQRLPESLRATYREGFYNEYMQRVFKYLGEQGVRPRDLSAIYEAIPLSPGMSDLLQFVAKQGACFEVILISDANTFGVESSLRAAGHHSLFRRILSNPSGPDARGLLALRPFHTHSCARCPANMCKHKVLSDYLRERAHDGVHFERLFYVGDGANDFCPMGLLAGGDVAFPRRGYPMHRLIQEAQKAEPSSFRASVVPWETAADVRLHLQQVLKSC
HNF4A DNA FP = change in binding of human HNF4 alpha to DNA | AID 1224865 | activity change, % at 10 µM | P41235 | 360,000 tested, 0.3% active | HNF4a-FITC DNA binding, fluorescence polarization, 1 h; in the data active = activity change above about 30%, passing the limit was not always enough
NRP1-CendR mod = alters CendR peptide binding to human NRP-1; inhibition, % at 25 µM; FAM-RPARPAR peptide binding to NRP-1, fluorescence polarization; O14786; 360,000 tested, 0.85% active; AID 602438;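 active = inhibition or corrected inhibition above about 18%, plus a signal ratio from 0.5 to 1.5, limit read from the data, passing the limit was not always enough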
TPT1 inh = inhibitors of Candida albicans tRNA 2'-phosphotransferase TPT1; recombinant caTPT1, FP RNA substrate dephosphorylation; 300,000 tested, 0.81% active; inhibition, % at 5 µM;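 active = inhibition above the mean of all tested compounds plus 3 SD, set per screening campaign, cut at about 24% in these data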
Rpn11 block = Rpn11 (human) deubiquitinase inhibition. human 26S proteasome, Ub4-pepOG fluorescence polarization; 20S core pre-blocked with epoxomicin. inhibition, % at 20 µM. 360,000 tested, 0.59% active;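 active = inhibition at 20 µM, scaled to each plate's controls, above about 33%, limit read from the data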
Target sequence (O00487 whole entry, looked up): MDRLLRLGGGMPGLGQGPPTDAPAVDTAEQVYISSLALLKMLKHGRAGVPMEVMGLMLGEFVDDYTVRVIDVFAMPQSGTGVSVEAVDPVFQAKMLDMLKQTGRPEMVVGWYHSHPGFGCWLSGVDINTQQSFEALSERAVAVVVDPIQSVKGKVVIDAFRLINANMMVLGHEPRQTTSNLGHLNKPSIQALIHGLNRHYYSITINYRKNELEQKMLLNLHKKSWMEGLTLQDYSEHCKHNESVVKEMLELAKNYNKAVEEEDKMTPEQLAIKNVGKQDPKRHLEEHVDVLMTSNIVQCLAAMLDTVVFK
Large screens that a line does not name were inactive.

O=C(CSc1n[nH]c(-c2cccnc2)n1)Nc1ccc([N+](=O)[O-])cc1Br	none
NC(=O)OCC(COC(N)=O)c1ccccc1	none
COc1ccc(N(CC(=O)NC2CCCCC2)C(=O)CNC(=O)c2ccco2)cc1	none
COc1ccccc1-c1ncn(Cc2cccc(-c3ccccc3)c2)c1-c1cc(C)cc(C)c1	none (no result: Fh CTSL1 inh, PHOSPHO1 block, TPT1 inh, Rpn11 block)
CC(C)(C)c1nnc(NC(=O)Cc2ccc(Br)cc2)s1	none
C=CCCCCCCCCc1nc(SCC(=O)O)n[nH]1	none
COc1ccc(/C=C2\SC(N)=NC2=O)cc1Br	none
CC(OC(=O)CNC(=O)c1ccc(Cl)c(Cl)c1)C(=O)N1CCOCC1 (centres undefined)	Fh CTSL1 inh 24.6 (no result: PHOSPHO1 block)
CCOC(=O)CC1(NC(=O)C2CCC(=O)N(Cc3ccccc3OC)C2)CCCCC1 (centres undefined)	PHOSPHO1 block 66 (no result: Fh CTSL1 inh, TPT1 inh)
CC(=O)Nc1ccc(C(=O)CSc2nnc(-c3ccc(O)cc3)n2CC2CCCO2)cc1 (centres undefined)	PHOSPHO1 block 65
COC(=O)c1cc(Cl)ccc1NCC(N)c1ccccc1 (centres undefined)	none (no result: Fh CTSL1 inh, PHOSPHO1 block, TPT1 inh)
O=C(CCCCCNC(=O)N1CCn2c1nc1ccccc12)N[C@H](C(=O)O)c1ccccc1	none
CC(C)c1ccc(C(=O)CSc2ncn[nH]2)cc1	PHOSPHO1 block 100
CN1/C(=C/C2CC(=O)NC2=O)C(C)(C)c2ccccc21 (centres undefined)	none
COc1cc(NC(=O)[C@H](C)NC(=O)N2CCn3c2nc2ccccc23)cc(OC)c1	none
C=CCn1c(SCc2ccc(C#N)cc2)nnc1-c1cccc(OC)c1	none
COc1ccc(CCN2C(=S)NC3CC2(C)Oc2ccc([N+](=O)[O-])cc23)cc1OC (centres undefined)	none
CCCCc1nnc(NC(=O)CN2C(=O)c3ccccc3C2=O)s1	none
CCN(CC)C(=O)c1sc2nc(-c3cccs3)cc(-c3ccc(Cl)cc3)c2c1N	Rpn11 block 37
CC1C(O)=C(c2ccccc2)P(=O)(Cc2ccccc2)C1C (centres undefined)	none (no result: Fh CTSL1 inh, PHOSPHO1 block, TPT1 inh, Rpn11 block)
O=[N+]([O-])c1ccc(-c2ccc(S(=O)(=O)NCCN3CCCC3)cc2)cc1	none
O=C(COC(=O)CCNS(=O)(=O)c1ccc(Cl)cc1)NCc1ccco1	NRP1-CendR mod 19.3
CC1CC(C)CN(CCCNC(=O)CCNC(=O)Cn2ccc3ccccc3c2=O)C1 (centres undefined)	none
CC1CN(C(=O)Cn2cc(S(=O)(=O)CC(=O)N3CCOCC3)c3ccccc32)CC(C)O1 (centres undefined)	PHOSPHO1 block 66
COC12CC(=O)C(C(C)=O)=C(O)C1(C)c1c(O)c(C)c(O)c(C(C)=O)c1O2 (centres undefined)	HNF4A DNA FP 64.8 (not shown: Fh CTSL1 inh, PHOSPHO1 block, TPT1 inh, Rpn11 block)
Cc1ccc2c(c1)-c1cc(C)nn1C(c1sccc1C)N2 (centres undefined)	NRP1-CendR mod 27
CC(=O)C1=C(NC(=O)c2ccc(C(F)(F)F)cc2)C[C@@H]2[C@H]1C2(C)C	none
CCOC(=O)c1c(S(=O)(=O)NCC(=O)NCc2ccc(C)cc2)c(C)n(C)c1C	none
Cc1[nH]c2ccccc2c1C(=O)CN1CCC(C)CC1	PHOSPHO1 block 70
CCCCCCCCCCCCCCCC[n+]1ccc(/C=N/O)cc1	HNF4A DNA FP 39.8, Rpn11 block 66.4
COC(=O)c1cn(C(=O)c2cccc(Br)c2)c2ccccc12	none
NC(=O)c1oc2ccccc2c1NC(=O)c1nc2ccccc2s1	NRP1-CendR mod 24
CCOC(=O)c1ccc(NC(=O)CN2CCc3ccccc3C2)cc1	NRP1-CendR mod 38
Cc1cc(Cn2nnnc2-c2ccncc2)cc(C)c1O	none
Cc1ccc(S(=O)(=O)N(CCC(=O)N2CCOCC2)c2ccccc2)cc1	none (no result: Fh CTSL1 inh, PHOSPHO1 block, TPT1 inh)
Cc1ccc(SC(C)C(=O)Nc2cccnc2)cc1 (centres undefined)	PHOSPHO1 block 60.1
CCN(Cc1ccccc1)C(=O)CN1C(=O)COc2ccc(S(=O)(=O)NC3CCCC3)cc21	PHOSPHO1 block 63
COc1cccc(CSc2nc3ccccc3[nH]2)c1	HNF4A DNA FP 32
O=C(CCC(=O)c1cccs1)Nc1nnc(C2CC2)s1	none
CC(C)(C)C(=O)COC(=O)c1cc(-c2ccncc2)nc2ccccc12	NRP1-CendR mod 27
C[C@H]1CN([C@@H](C)CO)C(=O)CCCn2nncc2CO[C@H]1CN(C)C(=O)c1ccccc1	none (no result: Fh CTSL1 inh, PHOSPHO1 block, TPT1 inh)
NC(=S)N=Nc1ccc(NN=C(N)N)cc1	Fh CTSL1 inh 46
O=C(NCc1cccnc1)c1cc2nc(-c3cccs3)cc(C(F)(F)Cl)n2n1	none
CCN(CC)c1ccc(C(=O)NNC(=O)CCl)cc1	Fh CTSL1 inh 58
COC(=O)c1cccc(N2C(=O)C(Cl)=C(N3CCOCC3)C2=O)c1	Fh CTSL1 inh 32
c1ccc2sc(SN3CCOCC3)nc2c1	PHOSPHO1 block 66
CC(C)c1nnc(NC(=O)CN2C(=O)c3ccccc3C2=O)s1	PHOSPHO1 block 89
COc1ccc([C@@H](OC)[C@@]2(Cc3ccc(O)cc3)N=C(N)N(C)C2=O)cc1	none (no result: Fh CTSL1 inh, PHOSPHO1 block, TPT1 inh)
Cc1occc1C(=O)Nc1cccc(Cl)c1Cl	NRP1-CendR mod 29
Cn1c(=O)[nH]c(=O)c2c1nc(N1CCCCC1)n2C/C=N/Nc1ccc(C(=O)O)cc1	PHOSPHO1 block 64.5
CCC(=O)Nc1ccc(NC(=O)CSc2nnc(-c3ccc(O)cc3)n2CC2CCCO2)cc1 (centres undefined)	none
O=c1[nH]n2c(C(F)(F)F)cc(C3CC3)nc2c1N=Nc1ccccc1	NRP1-CendR mod 23.7
CCOc1ccc(NC(=O)CSc2nnc(C3CC3)n2C)cc1S(=O)(=O)N1CCCCC1	none (no result: Fh CTSL1 inh, PHOSPHO1 block, TPT1 inh)
CC(C)(C)Nc1nc(SCc2ccccc2)nc(N2CCOCC2)n1	Fh CTSL1 inh 18.6
O=C(Cn1c(-c2ccccc2)noc1=O)N1CCC(Cc2ccccc2)CC1	none
CC(C)CCN1CCC(n2nccc2NC(=O)c2ccc3c(c2)OCO3)CC1	NRP1-CendR mod 35
O=C(NC(c1ccccc1)c1ccc2ccccc2n1)C1CCN(Cc2ccc(Oc3ccccc3)cc2)CC1 (centres undefined)	NRP1-CendR mod 20.0 (no result: Fh CTSL1 inh, PHOSPHO1 block, TPT1 inh)
CCOC(=O)c1ccccc1N/C=C1\CCCC1=O	PHOSPHO1 block 93.8
CN(C(=O)COC(=O)c1ccc[nH]c1=O)C1CCCCC1	none
Cc1nn(CC(=O)N2CCOCC2)c(=O)c2nn(-c3ccccc3)c(C)c12	none
CCOC(=O)/C=C/C(=O)Nc1ccc(Oc2ccccc2)cc1	Fh CTSL1 inh 31
CSCCc1nc(SCC(=O)Nc2nnc(C)s2)[nH]c1C	PHOSPHO1 block 68
CC(=O)n1cc(/C=N/NC(N)=S)c2ccccc21	Fh CTSL1 inh 95
O=C(c1ccc(Cl)cc1)c1oc2ccccc2c1CS(=O)c1ccccc1 (centres undefined)	PHOSPHO1 block 98
CC(C)CCC1(CCNC(C)c2cccs2)CCOC(C)(C)C1 (centres undefined)	none
